# Reference: PubChem BioAssay (NCATS)
# “And” between values parts separate entries of the source, which are not always exact repeats. Identical values can stand only once. Results filed as inconclusive are left out. Some structures have more than one record in an assay (separate samples or runs), and their calls can disagree. The source made the active and inactive calls. Unless noted, calls follow the shape of the full dose curve.
# Tests used:
# [1] = biological target: Rap guanine nucleotide exchange factor 3 (Homo sapiens) (UniProt O95398); experiment: Confirmatory qHTS for antagonist of cAMP-regulated guanine nucleotide exchange factor 3 (EPAC1) (AID 1645880; active = well fitted inhibition curve with a large enough effect; also: potency is read from the fitted curve at half-maximal effect; nearly all actives have a fitted effect of over 55% in size)
# Chain of Rap guanine nucleotide exchange factor 3 (Homo sapiens) (O95398 whole entry, looked up): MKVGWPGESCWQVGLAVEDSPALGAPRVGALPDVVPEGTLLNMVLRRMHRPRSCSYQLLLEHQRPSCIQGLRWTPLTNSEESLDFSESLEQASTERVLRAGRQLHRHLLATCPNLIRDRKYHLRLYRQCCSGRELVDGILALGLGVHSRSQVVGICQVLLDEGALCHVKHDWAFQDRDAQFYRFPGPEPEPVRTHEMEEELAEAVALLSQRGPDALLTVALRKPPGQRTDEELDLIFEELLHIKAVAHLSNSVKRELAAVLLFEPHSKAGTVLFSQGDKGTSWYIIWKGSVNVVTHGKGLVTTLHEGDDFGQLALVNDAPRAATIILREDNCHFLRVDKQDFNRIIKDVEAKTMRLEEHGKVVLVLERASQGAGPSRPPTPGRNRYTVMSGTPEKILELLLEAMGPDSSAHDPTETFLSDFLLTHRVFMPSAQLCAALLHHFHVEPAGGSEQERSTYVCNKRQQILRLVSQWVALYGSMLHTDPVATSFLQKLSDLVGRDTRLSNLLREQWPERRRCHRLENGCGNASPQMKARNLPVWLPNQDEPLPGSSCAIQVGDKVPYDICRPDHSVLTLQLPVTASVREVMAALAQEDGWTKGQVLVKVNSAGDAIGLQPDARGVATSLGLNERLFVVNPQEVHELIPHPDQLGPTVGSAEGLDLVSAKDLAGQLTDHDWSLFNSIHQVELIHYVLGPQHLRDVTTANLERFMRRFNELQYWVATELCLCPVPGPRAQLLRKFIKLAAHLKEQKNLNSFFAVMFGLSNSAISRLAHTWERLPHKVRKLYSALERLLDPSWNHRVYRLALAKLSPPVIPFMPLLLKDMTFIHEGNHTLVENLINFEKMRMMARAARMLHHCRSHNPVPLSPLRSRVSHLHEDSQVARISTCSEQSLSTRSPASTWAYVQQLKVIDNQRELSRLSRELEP
# Method in brief: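 Nucleotide exchange uses 100 nM EPAC1, 250 nM RAP1B-BODIPY-GDP and 50 uM GDP, with compounds in a concentration-titration series. After 5 min at room temperature, fluorescence (480 nm ex/540 nm em) is read every 5 min for 30 min. Data are normalized to control ATA and DMSO.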
# [2] = biological target: Rap guanine nucleotide exchange factor 3 (Homo sapiens) (UniProt O95398); experiment: Counterscreen qHTS for antagonist of cAMP-regulated guanine nucleotide exchange factor 3 (EPAC1) (AID 1645888; active = well fitted inhibition curve with a large enough effect;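 also: fluorescence loss as bound BODIPY-GDP is released from Rap1B; % of control where 0% means no effect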)
# Method in brief: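 Measured: fluorescence of BODIPY-GDP bound to Rap1B, which falls as exchange proceeds. Conditions include 50 uM competing GDP, 5 and 30 min reads, and a later cAMP challenge for antagonist detection.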
# [3] = Confirmatory qHTS to identify inhibitors of SARS-CoV-2 cell entry (AID 1645844); also: potency is read from the fitted curve at half-maximal effect; nearly all actives have a fitted effect of over 45% in size
# Method in brief: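 HEK293-ACE2 cells (Expi293F stably expressing human ACE2) were pretreated with compounds for 1 hr at 37C, then infected with MLV-based particles carrying Wuhan-Hu-1 spike (C-terminal 19-aa truncation). Luciferase luminescence read after 48 hr; normalized to spike PP (100%) and bald PP (0%).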
# [4] = VSVG counterscreen qHTS to identify inhibitors of SARS-CoV-2 cell entry (AID 1645847); also: potency is read from the fitted curve at half-maximal effect; nearly all actives have a fitted effect of over 65% in size
# Method in brief: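 Counterscreen using VSV-G (not spike) pseudotyped MLV particles on ACE2-expressing Expi293F cells after 1 h compound preincubation; infection ran 48 h at 37 °C. Data normalized to VSV-G PP and bald-PP wells.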
# [5] = Cytotoxicity counterscreen for inhibitors of SARS-CoV-2 cell entry (AID 1645845); also: nearly all actives have a fitted effect of over 50% in size
# Method in brief: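 Expi293F/hACE2 cells seeded overnight; cpd pin-transferred in DMSO, 1 h preincubation, + media, 48 h 37 C 5% CO2; ATPLite 1step luminescence; normalized to cells and no cells.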
# [6] = Primary qHTS to identify inhibitors of SARS-CoV-2 cell entry (AID 1645846); settings: activity change, negative = inhibition: at 57.1 µM (top of the series) unless noted; also: nearly all actives have a fitted effect of over 45% in size; also: potency is read from the fitted curve at half-maximal effect
# Method in brief: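 Data are normalized to wells receiving SARS-CoV-2-S pseudoparticles and those given bald particles. Entry signal was luciferase luminescence in stable hACE2 Expi293F cells, 48 hr post-infection, after 1 hr compound pretreatment.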
compound,measurement,setting,value
O=c1oc2ccccc2c(O)c1C(CC(O)c1ccc(-c2ccc(Br)cc2)cc1)c1ccccc1 (stereo unspecified),Potency,[1],15.7 µM (active)
Clc1ccc(COC(Cn2ccnc2)c2ccc(Cl)cc2Cl)cc1 (stereo unspecified),outcome,[2],inactive
CC(CN(C)C)CN1c2ccccc2CCc2ccccc21 (stereo unspecified),Potency,[3],7.64 µM (active)
same,Potency,[4],1.92 µM (active)
COc1ccccc1OCC(O)COC(N)=O (stereo unspecified),Potency,[5],inactive
C[C@]12CC[C@@H]3c4ccc(O)cc4C[C@@H](CCCCCCCCCS(=O)CCCC(F)(F)C(F)(F)F)[C@H]3[C@@H]1CC[C@@H]2O (stereo partly specified),Potency,[5],inactive
Cc1cnc(C(=O)NCCc2ccc(S(=O)(=O)NC(=O)NC3CCCCC3)cc2)cn1,Potency,[5],inactive
O=C1CCc2ccc(OCCCCN3CCN(c4cccc(Cl)c4Cl)CC3)cc2N1,Potency,[3],19.2 µM (active)
same,Potency,[4],13.6 µM (active)
Cc1[nH]cnc1CN1CCc2c(c3ccccc3n2C)C1=O,Potency,[5],inactive
CN(C)C(=O)C(CCN1CCC(O)(c2ccc(Cl)cc2)CC1)(c1ccccc1)c1ccccc1,Potency,[3],21.5 µM (active)
same,Potency,[5],inactive
same,Potency,[4],24.1 µM (active)
Cc1ccc(-n2[nH]c(C)c(N=Nc3cccc(-c4cccc(C(=O)O)c4)c3O)c2=O)cc1C,Potency,[5],inactive
O=C(O)c1ccc(-n2nc(-c3ccccc3O)nc2-c2ccccc2O)cc1,Potency,[3],30.4 µM (active)
same,Potency,[4],24.1 µM (active)
CCN(CC)CCOC(=O)C1(C2CCCCC2)CCCCC1,Potency,[5],inactive
COC(=O)C1=C(C)NC(C)=C(C(=O)OCC(C)C)C1c1ccccc1[N+](=O)[O-] (stereo unspecified),Potency,[3],6.07 µM (active)
same,"activity change, negative = inhibition",[6],-96.9%
same,Potency,[4],5.41 µM (active)
CN1CCc2cccc3c2[C@H]1Cc1ccc(O)c(O)c1-3,Potency,[5],inactive
CC(=O)Oc1ccccc1C(=O)Nc1ncc([N+](=O)[O-])s1,Potency,[3],3.83 µM (active)
same,Potency,[5],inactive
same,Potency,[4],1.08 µM (active)
Nc1ccn([C@@H]2O[C@H](CO)[C@@H](O)C2(F)F)c(=O)n1,Potency,[3],0.341 µM (active)
same,Potency,[6],3.16 µM (active)
same,"activity change, negative = inhibition",[6],-96.3%
same,Potency,[4],0.304 µM (active)
CN(C)CCc1c[nH]c2ccc(C[C@H]3COC(=O)N3)cc12,Potency,[5],inactive
CC(C)(O)c1ccccc1CC[C@@H](SCC1(CC(=O)O)CC1)c1cccc(/C=C/c2ccc3ccc(Cl)cc3n2)c1,Potency,[5],inactive
Cc1onc(-c2c(Cl)cccc2Cl)c1C(=O)N[C@@H]1C(=O)N2[C@@H]1SC(C)(C)[C@@H]2C(=O)O,Potency,[5],inactive
CCCCNc1ccc(C(=O)OCCOCCOCCOCCOCCOCCOCCOCCOCCOC)cc1,Potency,[3],15.2 µM (active)
same,Potency,[4],21.5 µM (active)
COc1cc2nc(N3CCN(C(=O)C4COc5ccccc5O4)CC3)nc(N)c2cc1OC (stereo unspecified),Potency,[5],inactive
O=NN(CCCl)C(=O)NCCCl,Potency,[5],inactive
OCCN(CCO)c1nc(N2CCCCC2)c2nc(N(CCO)CCO)nc(N3CCCCC3)c2n1,Potency,[5],inactive
COc1cc(Nc2c(C#N)cnc3cc(OCCCN4CCN(C)CC4)c(OC)cc23)c(Cl)cc1Cl,Potency,[3],19.2 µM (active)
same,Potency,[6],3.16 µM (active)
CC/C(=C(\c1ccccc1)c1ccc(OCCN(C)C)cc1)c1ccccc1,Potency,[3],27.8 µM (active)
same,Potency,[5],inactive
same,Potency,[4],49.4 µM (active)
COc1cccc2c1C(=O)c1c(O)c3c(c(O)c1C2=O)C[C@@](O)(C(=O)CO)C[C@@H]3O[C@H]1C[C@H](N)[C@H](O)[C@H](C)O1,Potency,[3],0.192 µM (active)
same,Potency,[5],inactive
same,Potency,[4],0.152 µM (active)
CN(C)CCCN1c2ccccc2Sc2ccc(Cl)cc21,Potency,[3],12.1 µM (active)
same,Potency,[5],inactive
same,Potency,[4],17.1 µM (active)
CCN(CC)CCCC(C)Nc1ccnc2cc(Cl)ccc12 (stereo unspecified),Potency,[5],inactive
Cc1ccc(NC(=O)c2ccc(CN3CCN(C)CC3)cc2)cc1Nc1nccc(-c2cccnc2)n1,Potency,[3],21.5 µM (active)
same,Potency,[6],35.5 µM (active)
Nc1ncn([C@@H]2O[C@H](CO)[C@@H](O)[C@H]2O)c(=O)n1,Potency,[3],17.1 µM (active)
same,Potency,[4],19.2 µM (active)
Cc1onc(-c2ccccc2Cl)c1C(=O)N[C@@H]1C(=O)N2[C@@H]1SC(C)(C)[C@@H]2C(=O)O,Potency,[5],inactive
O=C1C(=O)c2ccccc2C(O)=C1C1CCC(c2ccc(Cl)cc2)CC1 (stereo unspecified),Potency,[3],12.1 µM (active)
same,Potency,[4],9.61 µM (active)
CC(C)NCC(O)COc1cccc2[nH]ccc12 (stereo unspecified),Potency,[5],inactive
CC[C@]1(O)C[C@H]2CN(CCc3c([nH]c4ccccc34)[C@@](C(=O)OC)(c3cc4c(cc3OC)N(C=O)[C@H]3[C@@](O)(C(=O)OC)[C@H](OC(C)=O)[C@]5(CC)C=CCN6CC[C@]43[C@@H]65)C2)C1,Potency,[3],0.0383 µM (active)
same,Potency,[5],inactive
same,"activity change, negative = inhibition",[6],-77.7% and -70.4%
same,Potency,[4],0.0171 µM (active)
CNCCC(Oc1ccc(C(F)(F)F)cc1)c1ccccc1 (stereo unspecified),Potency,[3],6.81 µM (active)
same,Potency,[5],inactive
same,Potency,[4],0.121 µM (active)
CC(C)c1nc(CN(C)C(=O)N[C@H](C(=O)N[C@@H](Cc2ccccc2)C[C@H](O)[C@H](Cc2ccccc2)NC(=O)OCc2cncs2)C(C)C)cs1,Potency,[5],inactive
O=C1Cc2cc(CCN3CCN(c4nsc5ccccc45)CC3)c(Cl)cc2N1,Potency,[5],inactive
CCOc1ccc2ccccc2c1C(=O)N[C@@H]1C(=O)N2[C@@H]1SC(C)(C)[C@@H]2C(=O)O,Potency,[5],inactive
CC(=O)[C@]1(O)Cc2c(O)c3c(c(O)c2[C@@H](O[C@H]2C[C@H](N)[C@H](O)[C@H](C)O2)C1)C(=O)c1ccccc1C3=O,Potency,[3],0.0764 µM (active)
same,Potency,[5],inactive
same,"activity change, negative = inhibition",[6],-91.2% and -93.3%
same,Potency,[4],0.0857 µM (active)
COC(=O)C1=C(C)NC(C)=C(C(=O)OCCN(C)Cc2ccccc2)C1c1cccc([N+](=O)[O-])c1 (stereo unspecified),Potency,[5],inactive
